High-throughput results as filed in PubChem.
The list is not random: actives were taken first. Their share in the collection is about 7.4%.
SNCA viab count: GF-AFC viability counterscreen for inhibitors of alpha-synuclein gene (SNCA) expression; AID 1671193, 2021; 150,000 compounds, 0.12% hits; Potency, µM (doses to about 57.1 µM), without a hit: at the top dose activity change, negative = cytotoxicity, usual class: cytotoxic; HEK-293-SNCA-luc viability, GF-AFC fluorescence, 24 h;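 further: 0% = DMSO-treated cells and -100% = medium-only wells without cells; nearly all actives have a fitted effect of over 30% in size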
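HEK-293-SNCA-luc cells (1500/well) plated 24 h, then exposed 24 h to a dilution series; GF-AFC added 30 min at 37C, fluorescence 405/540 nm; normalised to medium-only and DMSO wells, Hill fit.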
hNpr1 antagonist: Natriuretic polypeptide receptor (hNpr1) antagonism - Primary qHTS; HEK293 hNpr1 GloSensor cGMP, ANP-stimulated luminescence; Potency, µM (titrated, usually from 46.3 µM), inactives show top-dose activity change, negative = inhibition, most hits filed as inhibitors; 76,000 compounds, 1.6% hits; AID 1347048, 2019; calls by dose curve; further: on the % scale 0 is the no-effect control and ±100 the full control effect; nearly all actives have a fitted effect of over 60% in size
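HEK293 cells stably expressing human Npr1 and cGMP GloSensor pGS-40F, loaded 2 h with 2% GloSensor reagent, given compound 30 min at room temperature. Luminescence read before and 20 min after 0.1 nM hNppA.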
NIH3T3 tox: Cytotoxic Profiling in NIH 3T3 Cell Line of Diverse Libraries Using Quantitative High-Throughput Screening | NIH 3T3 viability, CellTiter-Glo ATP luminescence, 48-72 h | Potency, µM (top dose mostly 96.7 µM), for inactives: top-dose activity change, negative = cytotoxicity, usual class: inhibitors | 94,000 compounds, 4.3% hits | AID 1345082, 2018; further: on the % scale 0 is the no-effect control and ±100 the full control effect; nearly all actives have a fitted effect of over 55% in size
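Cytotoxicity was measured by CellTiter-Glo ATP luminescence after 48 or 72 h compound exposure at 37 °C. Mouse NIH 3T3 fibroblasts were seeded at 400 cells/well and dosed by 23 nL pin transfer.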
SNCA expr inhib: Primary qHTS assay for inhibitors of alpha-synuclein gene (SNCA) expression | AID 1671194, 2021 | 140,000 compounds, 0.17% hits | Potency, µM (titrated, usually from 57.2 µM), for the others: at the highest dose activity change, negative = inhibition, actives largely listed as inhibitors | HEK-293 SNCA-luciferase knock-in, luminescence, 24 h;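 further: plate controls were DMSO cells for no effect and cell-free wells for full effect; nearly all actives have a fitted effect of over 45% in size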
FLuc inh-1: Firefly luciferase inhibition profiling of diverse chemical library using quantitative high-throughput screening; 76,000 compounds, 2.5% hits; Luciferin 4-monooxygenase (Photinus pyralis), P08659; purified P. pyralis luciferase, luminescence, biochemical; Potency, µM (doses to about 115 µM), actives largely listed as inhibitors; AID 1347043, 2019; further: on the % scale 0 is the no-effect control and ±100 the full control effect; nearly all actives have a fitted effect of over 65% in size
Target sequence (P08659 whole entry, looked up): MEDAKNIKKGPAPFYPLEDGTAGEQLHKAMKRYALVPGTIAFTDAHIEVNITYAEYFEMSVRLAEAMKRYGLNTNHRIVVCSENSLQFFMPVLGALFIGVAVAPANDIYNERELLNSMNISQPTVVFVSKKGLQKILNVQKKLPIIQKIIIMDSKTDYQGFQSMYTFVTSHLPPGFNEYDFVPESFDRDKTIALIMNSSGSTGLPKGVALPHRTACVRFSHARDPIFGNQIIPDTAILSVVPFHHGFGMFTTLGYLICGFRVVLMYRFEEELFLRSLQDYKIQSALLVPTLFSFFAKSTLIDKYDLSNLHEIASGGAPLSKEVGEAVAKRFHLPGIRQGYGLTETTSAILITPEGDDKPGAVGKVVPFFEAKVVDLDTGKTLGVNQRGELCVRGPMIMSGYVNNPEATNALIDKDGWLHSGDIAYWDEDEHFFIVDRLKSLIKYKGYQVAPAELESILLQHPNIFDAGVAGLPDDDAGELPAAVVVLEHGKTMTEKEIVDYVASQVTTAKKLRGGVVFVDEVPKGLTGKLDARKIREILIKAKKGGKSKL
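Cell-free enzyme assay, 10nM P. pyralis luciferase, luciferin and ATP each at 10uM. Inhibition profiled over a 6-point titration, read as luminescence.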
HEK293 tox: Cytotoxic Profiling in HEK 293 Cell Line of Diverse Libraries Using Quantitative High-Throughput Screening. HEK 293 viability, ATP luminescence (CellTiter-Glo), 48-72 h. Potency, µM (highest dose often 115 µM), for the others: at the top dose activity change, negative = cytotoxicity, most hits filed as inhibitors. 94,000 compounds, 6.6% hits. AID 1345083, 2018; further: on the % scale 0 is the no-effect control and ±100 the full control effect; nearly all actives have a fitted effect of over 60% in size
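Cells seeded first (HEK 293, 250 cells/well), then compound added by pintool. Incubation ran 48 or 72 hr at 37 degree Celsius. CellTiter-Glo was added and luminescence imaged after 10 min at room temperature.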
FLuc SDR -ATP: Firefly luciferase (FLuc-C-HiBiT) SDR gain of signal screen - without ATP; AID 1963318, 2024; shares compounds with FLuc inh-1; Purified FLuc-C-HiBiT, Nano-Glo HiBiT luminescence, no ATP; Potency, µM (highest dose often 32.7 µM), for the others: at the highest dose activation (signal gain), actives largely listed as activators; 1,300 compounds, 7.8% hits; further: nearly all actives have a fitted effect of over 55% in size
FLuc SDR ATP: Firefly luciferase (FLuc-C-HiBiT) SDR gain of signal screen - plus ATP. shares compounds with FLuc inh-1. purified FLuc-C-HiBiT + ATP, HiBiT complementation luminescence. Potency, µM (series often up to 32.7 µM), for the others: top-dose activation (gain of signal), usual class: activators. 1,300 compounds, 8.7% hits. AID 1963319, 2024;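 further: signal reports ligand binding via conformational change of the enzyme rather than luciferase catalysis; % of control where 0% means no effect; nearly all actives have a fitted effect of over 55% in size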
FLuc inh-2: Firefly luciferase (FLuc-C-HiBiT) enzymatic inhibition screen - Functional assay; AID 1963320, 2024; 1,300 compounds, 42% hits; purified FLuc-C-HiBiT enzyme, luciferin luminescence; Potency, µM (titrated, usually from 32.7 µM), without a hit: at the top dose activity change, negative = inhibition, hits mostly inhibitors; shares compounds with FLuc inh-1; further: on the % scale 0 is the no-effect control and ±100 the full control effect; nearly all actives have a fitted effect of over 70% in size
* hit, by the source's call; i = inactive; ? = inconclusive; · = not tested or not shown; [ ] = remark or other dose. Unless noted, the call rests on the fitted dose curve; in most records, active means well fitted curve in the direction sought with a large enough effect; inconclusive means small, poorly fitted or top-dose-only effect, or another doubt; inactive means no such curve, though single readings can be large; an effect the other way counts as inactive or inconclusive. Potency means the concentration at half of the fitted maximal effect.

SMILES	SNCA viab count	hNpr1 antagonist	NIH3T3 tox	SNCA expr inhib	FLuc inh-1	HEK293 tox	FLuc SDR -ATP	FLuc SDR ATP	FLuc inh-2
COc1cccc(CNC(=O)c2ccc3nc(-c4ccnc(Cl)c4)oc3c2)c1	9%	·	-30%	9%	·	-8%	·	·	·
CN(c1ccccc1)c1cc(=O)c2ccnc(N3CCN(c4ccccn4)CC3)c2o1	-15%[87.6 µM]	-13%[70.6 µM]	?	7%[87.6 µM]	i	35µM*	·	·	·
Cc1nn2c(c1-c1ccccc1Oc1ccccc1)N([S+](=O)([O-])c1cccnc1)CCC2	-11%	-17%	?	3%	i	?	·	·	·
CC(C)Nc1ncnc2c1CN(C1CCCC1)C(=O)CN2C	-10%[87.6 µM]	·	-16%[138 µM]	9%[87.6 µM]	·	-10%[172 µM]	·	·	·
Cc1cccc(CN2CCOc3c(O)cc(-c4ccccc4C)cc3C2)n1	6%	-2%	?	10%	i	?	·	·	·
CCn1cc(-c2ccc(C)cc2)cc1C(=O)O	-3%	2%	-19%	-15%	?	?	14%	10%	-13%
O=c1cc(N2CCOCC2)oc2c(-c3cccc(F)c3)nccc12	0%[87.6 µM]	4%[70.6 µM]	?	8%[87.6 µM]	i	?	·	·	·
CCCCC(=O)Nc1cc(-c2nc3ccccc3s2)ccc1C	·	·	·	·	·	·	18%	10%	-6%
OCC1CCN(c2ncnc3c2cnn3-c2ccccc2)CC1	·	·	·	·	·	·	21%	17%	?
CCNC(=O)N[C@@H]1C=C[C@@H](c2c(C)nn(-c3ccc(C(C)C)cc3)c2C)C1	?	7.1µM*	28µM*	-70%[87.6 µM]	0.5µM*	20µM*	?	?	2.9µM*
CC1CCCN(c2ncnc3c2cnn3-c2ccc(F)cc2)C1 (stereo not given)	9%	·	·	?	·	·	2.2µM*	?	0.7µM*
COc1ccc(Cn2c(=O)c(C(=O)NCc3cccc(F)c3)nc3cccnc32)cc1	-15%	·	?	-4%	·	?	·	·	·
CN(Cc1ccccc1)C(=O)C[C@@H]1CCNC[C@@H]1Cc1cc(CSc2ccccc2)on1	-8%	1%	?	-1%	i	?	·	·	·
COc1ccc(-c2cc(N3CCCC(NC(=O)c4ccc5ncccc5c4)C3)n[nH]2)cc1 (stereo not given)	?	-22%	?	28%	3.2µM*	?	11%	6%	3.9µM*
CCOc1ccccc1NC(=O)Nc1cccc(-c2ccc(N3CCOCC3)nn2)c1	-2%	-25%	?	7%	2.8µM*	25µM*	28%	?	3.9µM*
COc1ccc(NC(=O)Cn2c(SCc3ccc(C)cc3)nc3cccnc32)cc1OC	-3%	·	·	10%	·	·	1.4µM*	?	0.7µM*
O=C(NCCc1ccccc1F)c1ccc2nnc(-c3cccnc3)n2c1	-4%	·	-19%	5%	·	-29%	·	·	·
Cc1ccc([S+](=O)([O-])N2CCC(C(=O)N3CCC(N4Cc5cccn5C4=O)CC3)CC2)cc1	9%	·	?	-7%	·	?	·	·	·
COc1cc(C)ccc1OCc1cc(C(=O)NCc2n[nH]c3c2CCC3)no1	0%	0%	?	-9%	11µM*	?	17%	14%	?
O=C(Nc1ccccc1)N1CCc2nc(C3CC3)nc(-c3ccc(Cl)cc3)c2C1	-15%	-1%	?	-25%	i	?	12%	7%	-3%
O=C(Cc1ccccc1F)N1CCC(Oc2cccc(F)c2)C1 (stereo not given)	0%	·	-29%	-13%	·	?	·	·	·
O=C(Nc1cnc(-c2ccc(Cl)cc2)nc1)C1CCC1	-12%	5.6µM*	-1%	-7%	0.28µM*	2%	?	?	1.2µM*
Cc1ccccc1N(C)C1CN(Cc2ccc(C#N)cc2)C1	-14%[87.6 µM]	0%[70.6 µM]	?	2%[87.6 µM]	i	?	·	·	·
O=C(N[C@H]1CCN2C(=O)c3cc(-c4ccccc4)ccc3NC(=O)[C@H]12)c1cccs1	-9%[87.6 µM]	-17%[70.6 µM]	-17%[174 µM]	-17%[87.6 µM]	i	-23%[172 µM]	·	·	·
COc1ccc(Nc2ccnc(N3CCC(NC(C)=O)CC3)n2)cc1	-13%[12.5 µM]	·	-20%	?	·	-9%	·	·	·
Cc1ccc2oc(C(=O)Nc3cccc(-c4nc5ccccc5s4)c3)c(C)c2c1	7%	·	·	143%	·	·	16%	?	?
COc1ccc(C(=O)Nc2cccc(-c3nc4ccccc4s3)c2)cc1	·	·	·	·	·	·	14%	9%	-15%
O=C(c1ccc(CSc2nc3ccncc3n2Cc2ccccc2F)cc1)N1CCCCC1	7%	·	·	128%	·	·	16%	11%	?
COc1ccc(NC(=O)N2CCCCCC2c2nc(C)no2)cc1 (stereo not given)	-7%	·	-4%	-6%	·	-1%	·	·	·
CCc1ccc2nc(N3CCC(C(=O)O)CC3)sc2c1	-2%	·	·	-89%	·	·	2.5µM*	0.07µM*	0.035µM*
